Laboratory results: ChEMBL document CHEMBL3988442, “University of Dundee, Small-Polar-MMV Screening Library” (2021)
Among all 48,000 compounds or so, about 13,000 (27%) showed an effect of 50% or more. This is one part of the list.

system: Wolbachia pipientis; test: Anti-Wolbachia Cell-Based Screen; assay type: functional; set-up: scale not given: in the data most compounds retested in dose-response had high values; conditions: 5 µM

| Compound | Percent Effect |
| --- | --- |
| COc1ccc(C(=O)NS(=O)(=O)c2cccc(C#N)c2)cc1 | 98.14% |
| Cn1c(NCCN2CCCCCC2)c(C#N)c(=O)n(C)c1=O | 6.229% |
| Cc1cc(=O)n(CC(=O)NCCC(C)C)c(-c2cccc(Cl)c2)n1 | -16.01% |
| CC(C)(C(=O)NCCCc1nc2ccccc2[nH]1)n1cc(Cl)cn1 | -7.293% |
| CCN1CC2(CC1=O)CN(Cc1ccco1)CCN(C(=O)N(C)C)C2.O=C(O)C(F)(F)F (stereo unspecified) | 1.855% |
| COC(=O)C1C=CCN1C(=O)c1cc(COc2ccccc2)[nH]n1 (stereo unspecified) | 114.9% |
| Cc1ccc(C(=O)NCCCn2cncn2)c(=O)[nH]1 | 0.33% |
| Cn1ccnc1C1CCN(CCC2CCOC2)CC1 (stereo unspecified) | -2.458% |
| O=C(NCc1ccoc1)c1ccc(C2CCCN2CC2CCOCC2)s1 (stereo unspecified) | -3.898% |
| CCCS(=O)(=O)N1C[C@@H](Oc2ccccn2)[C@H]2OCCC[C@H]21.O=C(O)C(F)(F)F | 4.768% |
| Cc1ccc(CN2CCCn3c(nc(CN4CCCC4)cc3=O)C2)s1.O=C(O)C(F)(F)F.O=C(O)C(F)(F)F | -4.249% |
| CCc1ccc(CN2C[C@H](OCC(=O)N(C)C)[C@H]3COC[C@H]32)o1.O=C(O)C(F)(F)F | 117.7% |
| O=C(NCC1OCCc2cn(CC3CC3)nc21)c1ccsc1 (stereo unspecified) | -6.452% |
| COc1ccc(C(=O)N2CC[C@H](CO)[C@H](O)C2)c(C)c1 | -8.532% |
| COCCn1cc(NC(=O)N(CCC(N)=O)Cc2ccccc2)cn1 | -7.009% |
| CCOc1ccc(C2CC(=O)Nc3c2c(=O)nc2sccn32)cc1 (stereo unspecified) | 17.16% |

| Compound | Percent Effect |
| --- | --- |
| O=C(c1cscn1)N1C[C@@H]2[C@@H](C1)OCC(=O)N2CC1CCCC1 | -7.986% |
| Cl.N[C@@H](Cc1ccccc1)c1nnc(S(=O)(=O)Cc2ccc(Cl)cc2)o1 | 72.38% |
| O=C(CN1CCc2ccccc2C1)NCc1ccco1 | -0.1453% |
| O=C(c1cccnc1)N1CC(S(=O)(=O)c2ccc(Cl)cc2)C1 | 139.6% |
| Cn1cccc1CN1CCC2(CC1)CC(Oc1cccnc1)C2.O=C(O)C(F)(F)F.O=C(O)C(F)(F)F | 9.854% |
| NC(=O)c1cc(-c2cccc(C(=O)O)c2)cs1 | 7.533% |
| O=C(c1ccccc1O)N1CCn2c(nnc2C(F)(F)F)C1 | -8.527% |
| CNS(=O)(=O)Cc1ccc(CNC(=O)Nc2cn[nH]c2)cc1 | -4.432% |
| CCc1ncncc1C(=O)NCCNS(=O)(=O)c1ccc(C)cc1 | 8.343% |
| CC(NC(=O)NCCCc1n[nH]c(N)c1C#N)c1ccccc1 (stereo unspecified) | 11.96% |
| CCOCCN1CCN(Cc2nnc(-c3occc3C)o2)CC1 | -3.196% |
| CN(C)C(=O)CC1CCOc2ccccc21 (stereo unspecified) | -4.71% |
| COc1ccc(CNC(C)c2cnc3cc(C)nn3c2C)cc1 (stereo unspecified) | 8.81% |
| COc1cccc2ccc(N3CCC(O)(C(=O)O)CC3)nc12 | 85.02% |
| COc1ccccc1CC(=O)NS(C)(=O)=O | -0.264% |
